This is a sample that favours compounds with a hit; in the whole collection about 4.2% have one here.
S1P4 ag = agonists of human S1P4 receptor; O95977; activation, % at 4.98 µM; AID 1509; S1P4-expressing cell line, agonist reporter assay; hit rate 0.35% among 220,000; in the data active means activation above about 11%;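 further: 0% = DMSO vehicle and 100% = reference agonist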
Hsp70 act = switches on Hsp70 transcription | HeLa Hsp70 promoter luciferase reporter, luminescence; scaled: vehicle 0, proteasome-inhibitor control 100% | AID 1203 | activation, % at 10 µM | hit rate 0.04% among 200,000;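 active means activation above the mean across all tested compounds plus 3 SD, cutoff set per campaign, cut at about 5.5% in these data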;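 further: 100% = MG132 at 30 µM as the positive control and 0% = DMSO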
S1P4 antagonist = human S1P4 receptor antagonism | hit rate 0.26% among 220,000 | S1P4-expressing cells, antagonist mode, reporter read-out | inhibition, % at 4.98 µM | O95977; in the data active means inhibition above about 29%;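 further: 0% = wells stimulated with agonist and 100% = vehicle wells without agonist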
CHOP inhibitor = blocks CHOP induction under ER stress | CHO-K1 CHOP-promoter luciferase, tunicamycin-induced, 15-18 h | inhibition, % at 10 µM | hit rate 3.8% among 220,000 | AID 2732;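 active means compounds that reduced the stress-induced luciferase reporter signal by more than about 70% of percent inhibition, limit read from the data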;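 further: 0% = tunicamycin plus vehicle and 100% = wells without tunicamycin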
S1P4 agonist cf = confirmation of human S1P4 receptor agonists | shares compounds with S1P4 ag | S1P4 agonist cell-based reporter assay | activation, % at 4.98 µM | hit rate 7% among 740; in the data active means activation above about 12%;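 further: 0% = vehicle and 100% = full reference agonist response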
S1P1 ag = activates human S1P1, counter-screen for S1P4 agonists | hit rate 4% among 740 | activation, % at 4.98 µM | shares compounds with S1P4 ag | S1P1 agonist cell-based assay, activation; in the data active means activation above about 21%;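 further: 0% = vehicle wells and 100% = reference agonist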
Target sequence (P21453 whole entry, looked up): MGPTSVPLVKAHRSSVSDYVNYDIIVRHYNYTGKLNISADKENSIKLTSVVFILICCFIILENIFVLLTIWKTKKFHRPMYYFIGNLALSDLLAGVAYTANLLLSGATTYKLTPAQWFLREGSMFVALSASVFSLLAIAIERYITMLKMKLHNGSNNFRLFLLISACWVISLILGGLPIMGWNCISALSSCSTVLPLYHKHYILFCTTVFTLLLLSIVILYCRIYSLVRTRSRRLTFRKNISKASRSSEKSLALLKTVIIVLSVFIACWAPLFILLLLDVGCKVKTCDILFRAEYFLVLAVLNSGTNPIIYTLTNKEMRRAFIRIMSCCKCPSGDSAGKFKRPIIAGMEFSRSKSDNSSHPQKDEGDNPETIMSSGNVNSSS
* hit, by the source's call; . = no result shown; ! = not active in a repeat.

SMILES	S1P4 ag	Hsp70 act	S1P4 antagonist	CHOP inhibitor	S1P4 agonist cf	S1P1 ag
CCCc1ccc(OCC(=O)Nc2cc(S(=O)(=O)CC)ccc2O)cc1	12.4*	0.0	-20.2	18.3	-0.8	2.0
Cc1nnc(SCCn2c(N3CCN(C)CC3)nc3c2c(=O)n(C)c(=O)n3C)s1	45.0*	0.3	-6.6	24.0	0.0	8.6
Cc1ccc(S(=O)(=O)CNC(=O)c2ccccc2)cc1	23.9*	-0.5	-2.0	27.4	-2.4	1.3
Cc1ccc(NC(=O)N2CCC(c3nc4c(nnn4Cc4cccc(Cl)c4)c(=O)[nH]3)CC2)cc1	-2.2	-0.2	-3.8	28.1	.	.
Cc1nn(-c2ccccc2)c(Cl)c1/C=N/NS(=O)(=O)c1ccc(Br)cc1	51.5*	0.1	2.3	-3.4	-2.5	-6.2
Cn1c(CNc2ccc(F)cc2)nnc1SCC(=O)NNC(=O)Cc1ccccc1	15.7*	-0.3	4.8	-6.2	-1.9	0.0
Nc1nc(-c2ccco2)nn1C(=O)c1cccnc1	-1.4	-0.4	-5.6	18.6	.	.
Cc1oc2cc3oc(=O)c4c(c3cc2c1C)CCC4	-0.7	-0.3	-6.6	5.1	.	.
Cc1cc(N/N=C/c2cccc(Cl)c2)nc(-n2nc(C)cc2C)n1	3.3	.	-15.7	-28.8	.	.
CNC(=S)N/N=C/c1cn(Cc2ccc(F)cc2)c2ccccc12	3.6	-0.2	-2.8	46.4	.	.
CCOC(=O)NC(c1ccccc1)C1CCCCC1=O (stereo unspecified)	1.1	-0.4	5.5	-29.9	.	.
COc1ccc2c(c1OC)C(=O)OC2Nc1ccccc1S(=O)(=O)C(F)F (stereo unspecified)	17.1*	-0.5	-32.1	10.2	0.1	2.9
Cc1c(Cl)c([N+](=O)[O-])nn1CCCC(=O)Nc1cccc(Cl)c1	1.1	-0.3	-36.4	41.9	.	.
Cc1ccccc1-n1c(=O)[nH]c(=O)c2c(N)c(C(=O)c3ccc(Cl)cc3)sc21	83.2*	0.0	-2.1	49.8	-1.6	-6.8
CC(Nc1cc(N2CCCC2)ccc1[N+](=O)[O-])c1ccccc1 (stereo unspecified)	2.3	-0.4	-25.7	9.7	.	.
CSc1nc(N)n2nc(C(C)(C)C)cc2n1	22.7*	.	-16.9	1.2	-2.4	-5.0
COC(=O)c1ccc2c(c1)NC(=O)C(N(CC(C)C)CC(C)C)S2 (stereo unspecified)	0.9	.	-1.2	57.7	.	.
CC(=O)c1cccc(NC(=O)COC(=O)COc2c(Cl)cc(Cl)c3ccc(C)nc23)c1	-0.5	-0.2	2.5	18.9	.	.
Cc1cc(C)n(CC(C)NC(=O)c2cc(COc3c(F)cccc3F)on2)n1 (stereo unspecified)	0.2	-0.1	-13.6	13.0	.	.
COc1cc(NC(=O)c2cccs2)c(C(=O)OCC(=O)NC(C)c2ccccc2)cc1OC (stereo unspecified)	0.7	-0.4	5.6	9.7	.	.
CCOC(=O)c1c(C)n(C)c2ccc(OC(=O)c3ccco3)cc12	-0.7	-0.1	-4.1	11.3	.	.
Cc1ccc(CCNC(=O)c2nnn(-c3cc(C)cc(C)c3)c2N)cc1	11.0*	-0.2	-11.6	-24.9	-2.0	-3.2
CCOC(=O)c1ccc(NC(=S)NNC(=O)COC)cc1	-0.2	0.2	-10.6	12.3	.	.
COc1c(F)c(F)c(C(=O)Nc2cccc(Cl)c2N2CCOCC2)c(F)c1F	0.6	-0.5	-10.8	2.0	.	.
O=C(COC(=O)c1nc(Cl)ccc1Cl)Nc1ccc2c(c1)OCO2	0.7	0.0	11.9	7.2	.	.
SMILES	S1P4 ag	Hsp70 act	S1P4 antagonist	CHOP inhibitor	S1P4 agonist cf	S1P1 ag
O=C(CCSc1nnc(-c2ccccc2)o1)N1CCOCC1	27.6*	-0.3	-1.9	-1.4	-1.7	1.0
COc1ccc(/C=C/C(=O)NCCCc2ccccc2)cc1	0.9	-0.1	-6.5	25.6	.	.
O=C(Nc1nc(-c2ccccn2)cs1)C1COc2ccccc2O1 (stereo unspecified)	37.6*	-0.3	-2.3	1.0	-1.2	3.4
O=C(Cc1cccs1)Nc1ccccc1C(=O)O	117.4*	-0.2	-10.8	-6.7	-1.6	4.8
CCOc1ccc(-c2nnn(CC(=O)NCc3ccccc3)n2)cc1	19.1*	-0.4	-8.3	22.4	-1.6	-5.6
COc1ccc(NC(=O)CSc2ccccn2)cc1OC	-0.1	-0.4	-5.3	1.6	.	.
COc1cc(C2NC(=O)C(C#N)=C(Nc3cccc(C)c3)S2)ccc1O (stereo unspecified)	21.9*!	.	11.6	9.3	-0.2	0.9
O=[N+]([O-])c1nn(-c2ccc3c(c2)OCCO3)n(O)c1=NCc1ccc(F)cc1	-0.1	-0.2	-12.1	10.9	.	.
COc1ccc(CN2CCC(N3CCC(C(=O)N4CCOCC4)CC3)CC2)c(F)c1	11.5*	-0.3	-3.6	35.7	-1.2	-2.0
COc1ccc(/C(C)=N/NC(=O)CNC(=O)c2cccs2)cc1OC	30.4*	0.0	4.2	0.2	-1.6	4.2
CCCCNC(=O)CCn1c(=O)c2ccccc2n(Cc2ccc(F)cc2)c1=O	14.7*	-0.4	-20.1	-1.7	-2.5	0.6
N#Cc1c(N)nc2c(c1-c1ccncc1)CCCCC2	135.1*	-0.1	-13.5	-1.4	-1.1	4.8

Source: PubChem
